High-throughput results as filed in PubChem.
NPR1 activator – GC-A stimulated cGMP production enhancers – HEK293 GC-A cells, cGMP TR-FRET, EC30 ANP, primary screen | Atrial natriuretic peptide receptor 1 (Homo sapiens), P16066 | 0% at EC30 ANP, 100% saturating ANP | activation, % at 10 µM | 370,000 compounds, 0.14% hits | AID 1671463, 2021; in the data active = activation above about 40%
ADAM17 inh – ADAM17 inhibitors, primary screen, biochemical, QFRET; Disintegrin and metalloproteinase domain-containing protein 17 (Homo sapiens), P78536; recombinant ADAM17, EDANS/DABCYL FRET peptide cleavage; inhibition, % at 6.95 µM; 370,000 compounds, 0.83% hits; AID 720648, 2013;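 active = inhibition above the mean of compounds lying between control limits plus 3 SD, set per campaign, cut at about 8.5% in these data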;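 also: 0% = DMSO-only wells as the low control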
Target sequence (P78536 215-824 limits assumed): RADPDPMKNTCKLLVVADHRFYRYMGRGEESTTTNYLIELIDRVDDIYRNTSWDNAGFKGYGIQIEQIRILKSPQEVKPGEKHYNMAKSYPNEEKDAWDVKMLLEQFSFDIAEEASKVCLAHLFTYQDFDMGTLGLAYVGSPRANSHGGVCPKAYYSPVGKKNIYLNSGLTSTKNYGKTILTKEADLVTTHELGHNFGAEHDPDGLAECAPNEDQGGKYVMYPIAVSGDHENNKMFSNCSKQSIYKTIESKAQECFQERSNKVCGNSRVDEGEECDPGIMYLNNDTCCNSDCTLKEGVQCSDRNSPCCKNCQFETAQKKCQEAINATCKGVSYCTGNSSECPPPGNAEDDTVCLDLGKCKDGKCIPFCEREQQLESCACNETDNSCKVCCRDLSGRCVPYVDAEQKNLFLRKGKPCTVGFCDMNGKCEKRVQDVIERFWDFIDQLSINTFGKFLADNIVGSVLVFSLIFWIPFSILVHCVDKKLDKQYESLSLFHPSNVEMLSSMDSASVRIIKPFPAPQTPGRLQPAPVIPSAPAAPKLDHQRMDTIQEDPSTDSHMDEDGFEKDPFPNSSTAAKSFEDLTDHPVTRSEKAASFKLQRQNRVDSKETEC
KLK7 zymogen act – proKLK7 zymogen activators, primary screen, biochemical, fluorescence intensity | purified proKLK7, EDANS-DABCYL substrate fluorescence; 100% is mature enzyme control, 0% vehicle | 370,000 compounds, 0.9% hits | activation, % at 7 µM;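 active = activation above the mean of all tested compounds plus 3 SD, computed per campaign excluding outliers beyond control limits, cut at about 13% in these data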
NPR2 activator – human GC-B receptor activators, primary screen, HEK293 GC-B cells, cGMP TR-FRET, EC30 CNP; 370,000 compounds, 0.11% hits; 0% at EC30 CNP, 100% saturating CNP; activation, % at 10 µM; Atrial natriuretic peptide receptor 2 (Homo sapiens), P20594; AID 1920062, 2024;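 active = activation at 10 µM reaching about 35% in either raw or pattern-adjusted values, limit read from the data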
ADAM10 inh – human ADAM10 inhibitors, primary screen, biochemical, QFRET, HTS; Disintegrin and metalloproteinase domain-containing protein 10 (Homo sapiens), O14672; recombinant ADAM10, EDANS/DABCYL FRET peptide cleavage, 3 h; inhibition, % at 7 µM; 370,000 compounds, 0.62% hits; AID 720582, 2013;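 active = inhibition above a per-campaign cutoff equal to the mean of compounds falling between control-based bounds plus 3 SD, cut at about 20% in these data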;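 also: 0% = DMSO wells while the 100% control is not disclosed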
KLK7 act conf – proKLK7 zymogen activators, confirmation, biochemical, fluorescence intensity, triplicate. shares compounds with KLK7 zymogen act. purified proKLK7, EDANS-DABCYL substrate fluorescence; scaled: vehicle 0, mature enzyme 100. activation, % at 7 µM. 3,200 compounds, 68% hits;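 active = activation, as change over the incubation, above the mean of all tested compounds plus 3 SD, cut at about 13% in these data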
EDANS-DABCYL int – EDANS-DABCYL substrate optical interference, artefact control for kallikrein-7 zymogen activator project, biochemical, fluorescence intensity, high throughput; shares compounds with KLK7 zymogen act; no enzyme, 4 h; solvent 0%, active enzyme control 100%; activation, % at 7 µM; 3,200 compounds, 80% hits; AID 686952, 2013;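 active = activation above the all-compound mean plus 3 SD, ignoring values outside control-based bounds, cut at about 4.8% in these data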;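 also: value is the 4 h activation minus the activation read at time zero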
The depositor's hits bear a star; i = inactive; / = no result shown. An excerpt weighted towards active compounds, which were near 2.2% of everything screened.

SMILES | NPR1 activator | ADAM17 inh | KLK7 zymogen act | NPR2 activator | ADAM10 inh | KLK7 act conf | EDANS-DABCYL int
CCc1ccc(-c2cn3nc(C)c(C)nc3n2)cc1 | 5 | i | 49* | 0 | i | 73* | 72*
COCC(C)OC(=O)c1c(N)n(CC(C)C)c2nc3ccccc3nc12 (configuration not stated) | 17 | i | 59* | 25 | i | -33 | -30
Cc1ccc2nc3c(cc(C(=O)NCC4CCCO4)c(=N)n3C3CCCC3)c(=O)n2c1 (configuration not stated) | 15 | i | 81* | -5 | i | 72* | 81*
c1nc(NCC2CCOC2)c2cc(-c3ccc4c(c3)OCO4)ccc2n1 (configuration not stated) | 4 | -33 | / | 2 | -96 | / | /
C=CCn1c(N)c(C(=O)OC(C)CC)c2nc3ccccc3nc21 (configuration not stated) | 8 | i | 69* | 1 | i | -33 | -19
Cc1cc(=O)oc2cc(OC(=O)c3nn(C(C)C)c(=O)c4ccccc34)ccc12 | -7 | i | 46* | 1 | i | 70* | 79*
CCN(CCCn1c(=S)[nH]c2ccc(N3CCOCC3)cc2c1=O)c1ccccc1 | 5 | -8 | -20 | 4 | -21 | / | /
COc1ccc(Oc2c(C)oc3c(CN(C)C)c(O)ccc3c2=O)cc1 | -1 | -295 | 14* | 0 | i | 32* | 31*
CCn1nc2cc(C(=O)NCCc3cccs3)ccc2c1OC | 0 | -196 | 18* | 3 | i | 8 | 3
COc1ccc(OC)c(C(=O)CSc2nnc(SCc3cccc4ccccc34)s2)c1 | 0 | 0 | -1 | -4 | -2 | / | /
O=S1(=O)c2ccccc2-c2c(nnn2CC2CCCCC2)CN1C1CC1 | -9 | -1 | 0 | -3 | 0 | / | /
CCOC(=O)C1=C(CSc2nc(C)cc(C)c2C#N)OC(N)=C(C#N)C1c1ccccc1 (configuration not stated) | -8 | -28 | 26* | 2 | -75 | 33* | 30*
Nc1ccc(-c2nc3cc(N)ccc3n2CCO)cc1 | 2 | -394 | 68* | -2 | i | 66* | 69*
CCC(=O)Nc1ccc(N2CCN(S(C)(=O)=O)CC2)cc1 | 2 | -2 | 0 | 6 | 0 | / | /
Cc1c(NC(=O)NC(=O)c2ccc(F)cc2)c(=O)n(-c2ccccc2)n1C | -3 | -2 | 0 | -1 | -8 | / | /
CCOC(=O)CC[C@@H]1CC[C@]2(CCCN(C(=O)C3CCCC3)C2)O1 | 3 | -1 | 1 | 2 | -4 | / | /
Cc1ccc(CNC(=O)OC(C)(C)C)c(/C=C/S(=O)(=O)NCCc2ccccc2)c1 | -2 | -2 | 0 | -3 | -5 | / | /
COC(=O)C1CCN(C(=O)CCn2nnc(-c3cccs3)n2)CC1 | 3 | -3 | 0 | 11 | -4 | / | /
COc1ccc2c(c1)C(=O)CC(O)(C(F)F)O2 (configuration not stated) | 4 | -223 | 45* | -2 | i | 40* | 33*
COc1cc([N+](=O)[O-])ccc1NC(=O)CN1CCc2cc(OC)c(OC)cc2C1 | -7 | -52 | 25* | 1 | -139 | 2 | 2
COC(=O)c1ccc(NC(=O)COC(=O)CCC2CCCC2)cc1 | 1 | 4 | 1 | -2 | 5 | / | /
CN(C(=O)CNC(=O)c1ccccc1OCC(=O)Nc1ccc(I)cc1)c1ccccc1 | 0 | -1 | 1 | 4 | 1 | / | /
CC(C)c1ccc(NC(=O)C(c2ccc3c(c2)OCO3)N2CCCCC2)cc1 (configuration not stated) | 1 | 1 | 0 | 0 | -6 | / | /
COc1cc2c(cc1OC)CN(CC(=O)Nc1cccc([N+](=O)[O-])c1)CC2 | 0 | -31 | 28* | 4 | -76 | 5 | 2
COC(=O)c1cc(Cl)cc2c(C)c(C3(O)CCCCC3)[nH]c12 | -3 | -16 | -10 | -6 | -48 | / | /
SMILES | NPR1 activator | ADAM17 inh | KLK7 zymogen act | NPR2 activator | ADAM10 inh | KLK7 act conf | EDANS-DABCYL int
CCCCCCCCN1CCS(=O)(=O)N(Cc2ccccc2)C(C(=O)OC)C1 (configuration not stated) | 10 | 5 | 0 | 2 | 7 | / | /
C[C@@H]1CCN(C2CC2)S(=O)(=O)c2c(cccc2N2CC[C@H](O)C2)O1 | -3 | -4 | 0 | 5 | -1 | / | /
CC(C)N(Cc1nc(-c2ccc(Cl)cc2)no1)C(=O)C(c1ccccc1)c1ccccc1 | -2 | 2 | 0 | 1 | 3 | / | /
Cc1ccc(-n2c(SCC(=O)NN=Cc3ccc(-c4ccccc4)cc3)nnc2-c2ccccc2)cc1 | -10 | 2 | 0 | -9 | 1 | / | /
CN(CCc1ccccn1)C(=O)Cn1nc(-c2ccccc2)ccc1=O | 3 | 0 | 0 | 9 | -5 | / | /
CCOc1ccc(-c2cn[nH]c2N)cc1 | 5 | / | / | 1 | / | / | /
COc1ccc(OCC(=O)Nc2ccc(NC(=O)c3cccs3)c(OC)c2)cc1 | -6 | 0 | 0 | 1 | -6 | / | /
COc1cc2c(cc1OC)CN(C(=O)CN1CCN(S(=O)(=O)c3ccccc3Br)CC1)CC2 | 2 | -57 | 30* | 2 | -190 | 1 | 0
CC1(C)CC(=O)c2cc(OCC(=O)N3CCCCCC3)ccc2O1 | 5 | i | 26* | 5 | i | 68* | 75*
CCC(C)n1c(=N)c(C#N)cc2c(=O)n3cc(C)ccc3nc21 (configuration not stated) | 6 | -77 | 3 | -3 | -212 | / | /
CCOC(=O)c1[nH]c2ccc(OC)cc2c1NC(=O)CCN1CCCC(C)C1 (configuration not stated) | -2 | -81 | 27* | 5 | -226 | 9 | 3
O=C(OCc1cn(Cc2cccc(C(F)(F)F)c2)nn1)N1CCOCC1 | 0 | -3 | 0 | -2 | -1 | / | /
Cn1c(=O)c2c(C(=O)O)cc(-c3ccccc3)nc2n(Cc2ccccc2)c1=O | 2 | -27 | 38* | 1 | -66 | 59* | 65*
O=C(OCC(=O)N1CCN(C(=O)c2ccco2)CC1)c1ccccc1NCCO | 4 | i | 22* | 2 | i | 31* | 31*
COc1ccc2c(c1)CO[C@H]([C@H](O)CO)[C@H]2/C=C/c1ccccc1 | 6 | 0 | 0 | -4 | -8 | / | /
COc1ccc(CN2CN3CCc4ccccc4C3CS2(=O)=O)cc1 (configuration not stated) | -3 | -5 | 0 | -2 | -7 | / | /
